# How the values were obtained:
# [1] = biological target: T1, Ephrin type-A receptor 3 (Homo sapiens) (UniProt P29320); conditions: at 10 µM
# T1 sequence (whole entry): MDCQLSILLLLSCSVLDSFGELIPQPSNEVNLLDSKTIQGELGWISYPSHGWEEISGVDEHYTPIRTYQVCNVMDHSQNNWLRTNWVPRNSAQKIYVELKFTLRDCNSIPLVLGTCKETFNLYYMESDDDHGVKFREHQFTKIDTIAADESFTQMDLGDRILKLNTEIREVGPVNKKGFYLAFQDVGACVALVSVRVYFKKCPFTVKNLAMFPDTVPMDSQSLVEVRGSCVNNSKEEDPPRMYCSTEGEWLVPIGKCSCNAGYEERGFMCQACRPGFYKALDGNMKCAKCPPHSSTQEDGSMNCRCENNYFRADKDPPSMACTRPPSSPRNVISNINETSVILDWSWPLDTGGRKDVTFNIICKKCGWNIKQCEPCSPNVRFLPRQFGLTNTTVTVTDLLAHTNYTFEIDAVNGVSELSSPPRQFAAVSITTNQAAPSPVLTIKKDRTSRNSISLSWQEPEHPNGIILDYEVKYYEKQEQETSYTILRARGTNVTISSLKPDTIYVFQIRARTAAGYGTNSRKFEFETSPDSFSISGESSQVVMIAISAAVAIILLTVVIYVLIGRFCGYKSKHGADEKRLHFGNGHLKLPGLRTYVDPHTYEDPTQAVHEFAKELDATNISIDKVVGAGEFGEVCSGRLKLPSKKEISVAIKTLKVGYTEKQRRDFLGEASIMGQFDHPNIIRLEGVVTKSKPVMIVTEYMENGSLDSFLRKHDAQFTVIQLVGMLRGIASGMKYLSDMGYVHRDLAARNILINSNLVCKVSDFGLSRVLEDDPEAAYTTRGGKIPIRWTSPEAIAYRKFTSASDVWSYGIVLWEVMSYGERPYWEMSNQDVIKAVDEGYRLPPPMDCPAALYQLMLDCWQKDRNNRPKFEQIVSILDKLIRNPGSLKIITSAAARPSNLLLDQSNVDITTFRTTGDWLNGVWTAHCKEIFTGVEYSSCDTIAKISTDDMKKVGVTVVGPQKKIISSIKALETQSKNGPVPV
# [2] = biological target: Ephrin type-A receptor 4 (Homo sapiens) (UniProt P54764); conditions: at 1 µM
# Chain of Ephrin type-A receptor 4 (Homo sapiens) (P54764 whole entry): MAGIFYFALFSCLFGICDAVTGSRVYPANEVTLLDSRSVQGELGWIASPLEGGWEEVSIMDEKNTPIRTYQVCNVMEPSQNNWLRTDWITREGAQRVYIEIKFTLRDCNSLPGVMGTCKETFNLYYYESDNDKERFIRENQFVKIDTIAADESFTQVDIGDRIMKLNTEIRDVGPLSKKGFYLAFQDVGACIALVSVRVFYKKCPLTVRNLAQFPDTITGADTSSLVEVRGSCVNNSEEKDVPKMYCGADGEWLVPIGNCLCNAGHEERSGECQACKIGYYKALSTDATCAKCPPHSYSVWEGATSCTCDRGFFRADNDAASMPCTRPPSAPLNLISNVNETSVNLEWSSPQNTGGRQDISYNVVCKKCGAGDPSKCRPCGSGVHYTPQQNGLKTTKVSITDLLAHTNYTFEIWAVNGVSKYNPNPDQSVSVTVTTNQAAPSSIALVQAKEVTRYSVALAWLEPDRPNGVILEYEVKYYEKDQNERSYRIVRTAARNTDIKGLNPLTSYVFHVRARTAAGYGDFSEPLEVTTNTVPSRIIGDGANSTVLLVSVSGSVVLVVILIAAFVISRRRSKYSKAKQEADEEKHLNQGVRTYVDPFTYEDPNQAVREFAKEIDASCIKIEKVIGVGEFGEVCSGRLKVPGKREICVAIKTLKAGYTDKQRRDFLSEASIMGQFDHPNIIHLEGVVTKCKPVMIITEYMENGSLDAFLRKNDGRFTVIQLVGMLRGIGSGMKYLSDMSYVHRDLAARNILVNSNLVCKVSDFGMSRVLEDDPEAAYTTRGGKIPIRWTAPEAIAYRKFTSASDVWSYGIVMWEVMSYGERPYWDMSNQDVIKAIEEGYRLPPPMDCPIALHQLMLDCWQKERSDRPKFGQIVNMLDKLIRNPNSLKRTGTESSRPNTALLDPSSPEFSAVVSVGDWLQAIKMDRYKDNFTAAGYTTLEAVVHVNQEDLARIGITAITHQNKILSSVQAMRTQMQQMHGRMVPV
# [3] = biological target: Ephrin type-A receptor 4 (Homo sapiens) (UniProt P54764); conditions: at 10 µM
# [4] = biological target: Ephrin type-A receptor 5 (Homo sapiens) (UniProt P54756); conditions: at 1 µM
# Chain of Ephrin type-A receptor 5 (Homo sapiens) (P54756 whole entry): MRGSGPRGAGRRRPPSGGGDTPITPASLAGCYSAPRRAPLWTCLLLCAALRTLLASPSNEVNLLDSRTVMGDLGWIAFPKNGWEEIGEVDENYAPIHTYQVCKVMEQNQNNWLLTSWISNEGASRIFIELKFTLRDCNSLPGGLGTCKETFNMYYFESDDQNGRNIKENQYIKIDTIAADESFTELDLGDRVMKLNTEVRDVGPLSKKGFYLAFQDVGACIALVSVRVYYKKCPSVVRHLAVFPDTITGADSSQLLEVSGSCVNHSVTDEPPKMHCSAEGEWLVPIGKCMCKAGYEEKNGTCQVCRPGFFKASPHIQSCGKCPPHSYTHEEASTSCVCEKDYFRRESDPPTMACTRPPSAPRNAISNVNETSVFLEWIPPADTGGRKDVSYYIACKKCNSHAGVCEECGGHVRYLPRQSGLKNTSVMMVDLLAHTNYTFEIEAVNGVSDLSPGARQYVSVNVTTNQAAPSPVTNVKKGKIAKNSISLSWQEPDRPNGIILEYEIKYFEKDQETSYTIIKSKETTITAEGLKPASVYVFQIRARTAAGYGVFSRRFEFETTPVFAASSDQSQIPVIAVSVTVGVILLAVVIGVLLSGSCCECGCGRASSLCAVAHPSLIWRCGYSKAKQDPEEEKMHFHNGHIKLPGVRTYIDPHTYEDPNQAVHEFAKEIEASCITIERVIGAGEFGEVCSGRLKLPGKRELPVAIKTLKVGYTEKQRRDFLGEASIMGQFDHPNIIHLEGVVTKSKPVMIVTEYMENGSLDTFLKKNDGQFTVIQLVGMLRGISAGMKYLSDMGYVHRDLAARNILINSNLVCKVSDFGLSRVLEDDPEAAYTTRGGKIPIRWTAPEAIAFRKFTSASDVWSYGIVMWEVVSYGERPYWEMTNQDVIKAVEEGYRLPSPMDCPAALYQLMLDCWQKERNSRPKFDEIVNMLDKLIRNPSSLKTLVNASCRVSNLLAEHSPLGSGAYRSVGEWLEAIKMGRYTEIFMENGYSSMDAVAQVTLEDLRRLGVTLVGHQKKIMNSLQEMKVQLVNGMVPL
# [5] = biological target: Ephrin type-A receptor 5 (Homo sapiens) (UniProt P54756); conditions: at 10 µM
# [6] = biological target: Ephrin type-A receptor 7 (Homo sapiens) (UniProt Q15375); conditions: at 1 µM
# Chain of Ephrin type-A receptor 7 (Homo sapiens) (Q15375 28-998 limits assumed): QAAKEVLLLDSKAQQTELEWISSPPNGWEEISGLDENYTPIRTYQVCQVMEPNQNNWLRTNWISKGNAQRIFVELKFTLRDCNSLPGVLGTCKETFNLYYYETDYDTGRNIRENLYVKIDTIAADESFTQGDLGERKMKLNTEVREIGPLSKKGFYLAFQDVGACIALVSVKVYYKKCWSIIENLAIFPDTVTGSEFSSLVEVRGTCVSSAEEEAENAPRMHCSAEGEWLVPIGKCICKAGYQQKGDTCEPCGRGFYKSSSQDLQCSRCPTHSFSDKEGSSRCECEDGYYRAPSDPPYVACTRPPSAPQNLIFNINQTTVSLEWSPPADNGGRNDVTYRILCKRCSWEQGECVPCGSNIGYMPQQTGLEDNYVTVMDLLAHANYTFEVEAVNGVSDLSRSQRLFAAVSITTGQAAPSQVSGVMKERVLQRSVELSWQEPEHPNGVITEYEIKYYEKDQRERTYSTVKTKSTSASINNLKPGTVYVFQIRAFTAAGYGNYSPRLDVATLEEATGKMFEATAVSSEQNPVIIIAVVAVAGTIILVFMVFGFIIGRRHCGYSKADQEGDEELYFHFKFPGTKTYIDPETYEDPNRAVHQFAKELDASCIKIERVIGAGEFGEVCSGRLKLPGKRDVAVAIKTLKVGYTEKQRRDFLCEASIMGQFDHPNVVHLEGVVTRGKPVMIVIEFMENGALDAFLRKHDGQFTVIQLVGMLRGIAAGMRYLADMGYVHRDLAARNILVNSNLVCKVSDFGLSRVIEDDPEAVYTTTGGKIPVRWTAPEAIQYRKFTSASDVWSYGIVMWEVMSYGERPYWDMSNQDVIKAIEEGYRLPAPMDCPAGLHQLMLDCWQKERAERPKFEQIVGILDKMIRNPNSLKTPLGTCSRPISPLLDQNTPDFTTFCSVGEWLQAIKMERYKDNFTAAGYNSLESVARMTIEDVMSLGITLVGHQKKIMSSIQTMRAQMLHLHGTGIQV
# [7] = biological target: Ephrin type-A receptor 7 (Homo sapiens) (UniProt Q15375); conditions: at 10 µM
# [8] = biological target: T2, Ephrin type-A receptor 8 (Homo sapiens) (UniProt P29322); conditions: at 1 µM
# T2 sequence (whole entry): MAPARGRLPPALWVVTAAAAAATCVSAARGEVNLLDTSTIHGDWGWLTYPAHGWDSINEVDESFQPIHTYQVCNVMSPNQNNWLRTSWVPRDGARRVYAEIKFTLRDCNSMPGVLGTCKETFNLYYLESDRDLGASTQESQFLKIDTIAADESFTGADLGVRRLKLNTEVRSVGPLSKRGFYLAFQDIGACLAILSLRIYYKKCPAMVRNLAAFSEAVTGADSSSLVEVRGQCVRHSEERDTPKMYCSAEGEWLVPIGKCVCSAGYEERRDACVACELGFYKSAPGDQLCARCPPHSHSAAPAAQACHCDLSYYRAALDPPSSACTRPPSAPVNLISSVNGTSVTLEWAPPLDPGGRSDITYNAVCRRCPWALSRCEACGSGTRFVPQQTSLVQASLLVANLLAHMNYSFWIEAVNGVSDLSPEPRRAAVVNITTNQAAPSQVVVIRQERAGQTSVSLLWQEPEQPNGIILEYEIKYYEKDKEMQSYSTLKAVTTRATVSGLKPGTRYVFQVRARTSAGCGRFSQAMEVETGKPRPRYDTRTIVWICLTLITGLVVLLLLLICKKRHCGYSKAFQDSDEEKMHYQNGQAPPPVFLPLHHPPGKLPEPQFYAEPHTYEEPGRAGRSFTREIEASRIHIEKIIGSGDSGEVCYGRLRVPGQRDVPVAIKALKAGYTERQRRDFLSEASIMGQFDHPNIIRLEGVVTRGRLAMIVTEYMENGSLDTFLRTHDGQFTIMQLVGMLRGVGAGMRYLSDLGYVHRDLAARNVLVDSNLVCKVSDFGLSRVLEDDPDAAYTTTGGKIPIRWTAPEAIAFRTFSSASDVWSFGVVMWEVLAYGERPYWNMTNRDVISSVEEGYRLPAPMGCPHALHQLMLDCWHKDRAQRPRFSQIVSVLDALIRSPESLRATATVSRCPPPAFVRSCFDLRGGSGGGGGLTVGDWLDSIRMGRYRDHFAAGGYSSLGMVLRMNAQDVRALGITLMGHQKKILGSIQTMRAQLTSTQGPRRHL
# [9] = biological target: T2, Ephrin type-A receptor 8 (Homo sapiens); conditions: at 10 µM
# [10] = biological target: T3, Ephrin type-B receptor 1 (Homo sapiens) (UniProt P54762); conditions: at 10 µM
# T3 sequence (whole entry): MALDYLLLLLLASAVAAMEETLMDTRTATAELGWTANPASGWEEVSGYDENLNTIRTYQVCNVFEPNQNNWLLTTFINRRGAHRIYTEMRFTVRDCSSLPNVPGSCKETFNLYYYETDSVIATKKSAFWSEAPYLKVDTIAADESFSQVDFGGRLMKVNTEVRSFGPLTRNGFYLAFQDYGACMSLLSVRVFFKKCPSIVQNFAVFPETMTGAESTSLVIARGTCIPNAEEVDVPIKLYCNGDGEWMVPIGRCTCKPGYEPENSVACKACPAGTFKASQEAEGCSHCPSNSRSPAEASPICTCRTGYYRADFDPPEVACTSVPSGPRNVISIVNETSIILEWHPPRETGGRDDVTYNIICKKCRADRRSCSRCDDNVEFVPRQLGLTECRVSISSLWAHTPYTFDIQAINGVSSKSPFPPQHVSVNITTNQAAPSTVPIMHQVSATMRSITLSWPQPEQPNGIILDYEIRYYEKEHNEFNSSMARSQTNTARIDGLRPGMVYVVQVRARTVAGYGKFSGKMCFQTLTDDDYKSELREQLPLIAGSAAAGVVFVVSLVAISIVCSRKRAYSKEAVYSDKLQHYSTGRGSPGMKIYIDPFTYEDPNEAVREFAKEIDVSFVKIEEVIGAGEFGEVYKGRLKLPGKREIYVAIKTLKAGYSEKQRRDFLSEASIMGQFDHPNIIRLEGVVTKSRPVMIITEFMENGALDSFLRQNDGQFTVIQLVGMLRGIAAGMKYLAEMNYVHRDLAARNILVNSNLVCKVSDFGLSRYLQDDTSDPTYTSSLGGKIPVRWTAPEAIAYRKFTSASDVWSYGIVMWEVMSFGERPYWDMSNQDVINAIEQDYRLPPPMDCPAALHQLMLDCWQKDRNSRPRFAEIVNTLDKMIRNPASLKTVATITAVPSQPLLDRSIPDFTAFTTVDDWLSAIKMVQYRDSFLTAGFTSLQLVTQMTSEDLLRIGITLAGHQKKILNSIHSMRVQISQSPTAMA
# [11] = biological target: T4, Ephrin type-B receptor 2 (Homo sapiens) (UniProt P29323); conditions: at 1 µM
# T4 sequence (whole entry): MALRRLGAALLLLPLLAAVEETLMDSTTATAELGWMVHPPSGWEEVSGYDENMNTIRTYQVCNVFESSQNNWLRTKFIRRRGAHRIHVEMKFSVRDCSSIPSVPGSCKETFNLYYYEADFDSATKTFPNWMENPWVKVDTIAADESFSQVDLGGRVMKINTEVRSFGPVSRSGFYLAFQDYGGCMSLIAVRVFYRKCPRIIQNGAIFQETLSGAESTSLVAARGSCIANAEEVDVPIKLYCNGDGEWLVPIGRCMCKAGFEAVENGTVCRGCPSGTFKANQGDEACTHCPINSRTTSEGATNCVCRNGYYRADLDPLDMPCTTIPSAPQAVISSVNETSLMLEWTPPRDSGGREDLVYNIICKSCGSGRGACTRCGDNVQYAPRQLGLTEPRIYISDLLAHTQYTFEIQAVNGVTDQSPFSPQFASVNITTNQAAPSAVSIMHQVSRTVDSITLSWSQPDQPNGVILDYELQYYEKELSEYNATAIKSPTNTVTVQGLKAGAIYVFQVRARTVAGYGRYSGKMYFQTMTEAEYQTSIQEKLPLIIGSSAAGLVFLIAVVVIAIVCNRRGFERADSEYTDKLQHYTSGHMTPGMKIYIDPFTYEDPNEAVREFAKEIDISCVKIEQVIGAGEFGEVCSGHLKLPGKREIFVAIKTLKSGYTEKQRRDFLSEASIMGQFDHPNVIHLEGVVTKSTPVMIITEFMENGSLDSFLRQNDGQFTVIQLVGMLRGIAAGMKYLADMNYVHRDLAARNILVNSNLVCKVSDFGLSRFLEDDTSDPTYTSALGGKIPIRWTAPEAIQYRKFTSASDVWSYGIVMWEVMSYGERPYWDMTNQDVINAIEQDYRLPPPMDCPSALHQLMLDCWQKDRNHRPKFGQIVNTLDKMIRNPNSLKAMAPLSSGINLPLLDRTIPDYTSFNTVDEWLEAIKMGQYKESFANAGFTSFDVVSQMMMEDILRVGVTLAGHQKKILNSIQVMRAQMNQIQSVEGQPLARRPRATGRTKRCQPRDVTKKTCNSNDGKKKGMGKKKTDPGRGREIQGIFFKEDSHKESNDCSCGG
# [12] = biological target: T4, Ephrin type-B receptor 2 (Homo sapiens); conditions: at 10 µM
# [13] = biological target: T5, Ephrin type-B receptor 3 (Homo sapiens) (UniProt P54753); conditions: at 1 µM
# T5 sequence (whole entry): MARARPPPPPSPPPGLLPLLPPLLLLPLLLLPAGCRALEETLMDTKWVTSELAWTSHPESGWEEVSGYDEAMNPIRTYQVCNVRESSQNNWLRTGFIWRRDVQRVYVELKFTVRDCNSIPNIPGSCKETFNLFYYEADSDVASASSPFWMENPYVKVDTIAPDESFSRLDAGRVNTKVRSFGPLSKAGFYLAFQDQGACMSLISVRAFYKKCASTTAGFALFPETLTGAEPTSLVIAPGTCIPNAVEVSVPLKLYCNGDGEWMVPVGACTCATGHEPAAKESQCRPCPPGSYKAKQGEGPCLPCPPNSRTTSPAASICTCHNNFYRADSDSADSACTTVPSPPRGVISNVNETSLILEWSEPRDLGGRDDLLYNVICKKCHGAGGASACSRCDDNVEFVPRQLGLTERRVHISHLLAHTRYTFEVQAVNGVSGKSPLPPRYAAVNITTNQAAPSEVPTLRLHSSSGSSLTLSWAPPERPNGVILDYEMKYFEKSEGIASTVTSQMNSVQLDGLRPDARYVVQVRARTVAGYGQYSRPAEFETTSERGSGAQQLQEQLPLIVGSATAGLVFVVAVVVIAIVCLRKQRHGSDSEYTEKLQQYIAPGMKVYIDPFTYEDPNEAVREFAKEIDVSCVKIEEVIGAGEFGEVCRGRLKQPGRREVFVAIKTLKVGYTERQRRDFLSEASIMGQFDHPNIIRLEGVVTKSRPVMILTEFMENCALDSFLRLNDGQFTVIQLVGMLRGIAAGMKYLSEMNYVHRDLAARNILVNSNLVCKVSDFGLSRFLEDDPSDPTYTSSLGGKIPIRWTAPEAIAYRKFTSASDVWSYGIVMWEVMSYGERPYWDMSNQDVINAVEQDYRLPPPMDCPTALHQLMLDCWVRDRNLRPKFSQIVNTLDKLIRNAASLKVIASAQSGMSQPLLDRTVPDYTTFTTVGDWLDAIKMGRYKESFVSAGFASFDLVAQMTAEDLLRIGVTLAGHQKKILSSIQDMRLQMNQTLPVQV
# [14] = biological target: T5, Ephrin type-B receptor 3 (Homo sapiens); conditions: at 10 µM
# [15] = biological target: T6, Ephrin type-B receptor 4 (Homo sapiens) (UniProt P54760); conditions: at 1 µM
# T6 sequence (whole entry): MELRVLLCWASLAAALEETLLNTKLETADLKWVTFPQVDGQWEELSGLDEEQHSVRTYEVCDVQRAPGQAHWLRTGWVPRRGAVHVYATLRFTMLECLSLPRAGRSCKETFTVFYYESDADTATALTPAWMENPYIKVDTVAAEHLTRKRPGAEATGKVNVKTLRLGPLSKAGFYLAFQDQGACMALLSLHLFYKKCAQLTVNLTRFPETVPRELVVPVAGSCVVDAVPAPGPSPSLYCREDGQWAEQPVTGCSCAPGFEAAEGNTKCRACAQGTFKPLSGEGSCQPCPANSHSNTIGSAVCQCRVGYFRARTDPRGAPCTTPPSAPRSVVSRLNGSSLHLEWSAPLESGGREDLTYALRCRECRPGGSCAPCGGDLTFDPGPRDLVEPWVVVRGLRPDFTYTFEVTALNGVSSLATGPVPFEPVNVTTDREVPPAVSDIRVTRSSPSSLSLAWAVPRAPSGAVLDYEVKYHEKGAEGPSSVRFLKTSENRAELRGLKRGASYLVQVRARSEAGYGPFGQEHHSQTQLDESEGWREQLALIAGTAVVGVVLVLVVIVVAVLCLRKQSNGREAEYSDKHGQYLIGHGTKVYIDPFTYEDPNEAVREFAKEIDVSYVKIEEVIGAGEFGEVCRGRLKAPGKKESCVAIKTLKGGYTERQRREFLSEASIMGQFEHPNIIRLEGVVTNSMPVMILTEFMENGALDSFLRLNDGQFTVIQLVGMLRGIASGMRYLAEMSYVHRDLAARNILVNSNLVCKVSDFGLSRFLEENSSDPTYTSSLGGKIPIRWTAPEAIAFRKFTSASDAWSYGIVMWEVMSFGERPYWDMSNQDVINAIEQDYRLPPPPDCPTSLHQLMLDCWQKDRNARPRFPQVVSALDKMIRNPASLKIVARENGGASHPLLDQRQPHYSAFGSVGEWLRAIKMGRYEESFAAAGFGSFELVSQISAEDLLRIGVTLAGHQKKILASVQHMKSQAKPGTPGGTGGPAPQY
# [16] = biological target: Receptor tyrosine-protein kinase erbB-4 (Homo sapiens) (UniProt Q15303); conditions: at 1 µM
# Chain of Receptor tyrosine-protein kinase erbB-4 (Homo sapiens) (Q15303 whole entry): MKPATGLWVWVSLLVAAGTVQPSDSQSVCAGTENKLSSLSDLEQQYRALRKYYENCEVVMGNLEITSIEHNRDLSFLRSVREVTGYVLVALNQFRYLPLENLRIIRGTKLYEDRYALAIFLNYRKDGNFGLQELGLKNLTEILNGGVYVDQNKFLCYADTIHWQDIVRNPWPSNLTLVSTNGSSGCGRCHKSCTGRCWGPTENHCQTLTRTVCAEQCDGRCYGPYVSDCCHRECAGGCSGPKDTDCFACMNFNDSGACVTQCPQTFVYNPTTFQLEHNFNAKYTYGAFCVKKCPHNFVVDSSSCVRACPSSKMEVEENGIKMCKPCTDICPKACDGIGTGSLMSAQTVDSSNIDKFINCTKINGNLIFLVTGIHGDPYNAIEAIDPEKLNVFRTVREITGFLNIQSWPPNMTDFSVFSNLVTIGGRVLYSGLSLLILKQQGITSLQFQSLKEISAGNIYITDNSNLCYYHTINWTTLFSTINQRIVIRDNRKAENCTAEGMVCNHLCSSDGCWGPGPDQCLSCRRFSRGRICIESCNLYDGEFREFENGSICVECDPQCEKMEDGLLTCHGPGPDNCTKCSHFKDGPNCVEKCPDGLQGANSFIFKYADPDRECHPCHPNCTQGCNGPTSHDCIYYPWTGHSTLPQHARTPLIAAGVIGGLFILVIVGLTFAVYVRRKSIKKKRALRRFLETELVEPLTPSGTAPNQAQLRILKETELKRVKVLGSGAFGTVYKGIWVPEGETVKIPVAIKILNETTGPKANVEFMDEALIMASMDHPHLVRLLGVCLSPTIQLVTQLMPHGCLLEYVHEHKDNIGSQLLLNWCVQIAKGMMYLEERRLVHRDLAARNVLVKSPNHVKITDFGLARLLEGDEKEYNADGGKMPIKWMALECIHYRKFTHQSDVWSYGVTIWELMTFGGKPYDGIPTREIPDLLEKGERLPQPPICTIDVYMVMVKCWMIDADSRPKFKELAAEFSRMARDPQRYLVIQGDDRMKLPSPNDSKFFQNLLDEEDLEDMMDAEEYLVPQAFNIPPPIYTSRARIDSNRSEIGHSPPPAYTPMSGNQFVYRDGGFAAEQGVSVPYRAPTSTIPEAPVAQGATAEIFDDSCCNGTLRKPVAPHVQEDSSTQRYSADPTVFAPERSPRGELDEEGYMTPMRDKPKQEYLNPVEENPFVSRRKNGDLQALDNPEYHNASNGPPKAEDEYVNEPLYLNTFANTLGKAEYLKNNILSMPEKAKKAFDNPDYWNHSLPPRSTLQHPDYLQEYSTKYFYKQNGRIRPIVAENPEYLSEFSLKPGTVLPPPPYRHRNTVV
# [17] = biological target: Receptor tyrosine-protein kinase erbB-4 (Homo sapiens) (UniProt Q15303); conditions: at 10 µM
# [18] = biological target: Focal adhesion kinase 1 (Homo sapiens) (UniProt Q05397); conditions: at 1 µM
structure (smiles),measurement,setting,value
O=C(CCCc1ccc(-c2ccccc2F)cc1)Nc1ccc(O)cc1,residual activity,[1],111%
same,residual activity,[2],108%
same,residual activity,[3],96%
same,residual activity,[4],111%
same,residual activity,[5],106%
same,residual activity,[6],102%
same,residual activity,[7],104%
same,residual activity,[8],103%
same,residual activity,[9],94%
same,residual activity,[10],98%
same,residual activity,[11],107%
same,residual activity,[12],112%
same,residual activity,[13],109% (inactive)
same,residual activity,[14],97%
same,residual activity,[15],93%
same,residual activity,[16],111%
same,residual activity,[17],127%
same,residual activity,[18],105%
